Experimental data from the antibiotic and cytotoxicity screens of Wong et al. (2023).
About 3,300 (8.5%) of roughly 39,000 compounds were called active. For the sample, actives were picked, then their nearest neighbours and some compounds at random.

Each compound was assayed on HepG2 (assay: cytotoxicity call (relative viability < 0.9)). Settings: 10 µM.
In the case of `Nn1c(CO)nc2ccccc21`, the cytotoxicity call is reported as “inactive”.
In the case of `C[C@@H]1CCCCO[C@@H](CN(C)C(=O)C2CCCCC2)[C@@H](C)CN([C@H](C)CO)C(=O)c2cc(NC(=O)c3ccncc3)ccc2O1`, the cytotoxicity call is reported as “inactive”.
With `C=C/C=C/C[C@@H](C)[C@@H](O)[C@H]1C(=O)N[C@@H](CC)C(=O)N(C)CC(=O)N(C)[C@@H](CC(C)C)C(=O)N[C@@H](C(C)C)C(=O)N(C)[C@@H](CC(C)C)C(=O)N[C@@H](C)C(=O)N[C@H](C)C(=O)N(C)[C@@H](CC(C)C)C(=O)N(C)[C@@H](CC(C)C)C(=O)N(C)[C@@H](C(C)C)C(=O)N1C` the cytotoxicity call was “inactive”.
For `COCC#Cc1cnc2c(c1)C(=O)N([C@H](C)CO)C[C@@H](C)[C@@H](CN(C)C(=O)CN1CCOCC1)O2`, the cytotoxicity call was “inactive”.
`C[C@@H]1CN([C@@H](C)CO)C(=O)c2cccc(NC(=O)C3CCOCC3)c2O[C@H]1CN(C)C(=O)Nc1ccc2c(c1)OCO2` was tested, and the cytotoxicity call was “inactive”.
With `C[C@@H]1CN([C@@H](C)CO)C(=O)Cc2cc(NS(=O)(=O)c3ccc(F)cc3)ccc2O[C@H]1CN(C)CC1CC1` the cytotoxicity call was “inactive”.
In the case of `CCO/C(O)=C1/C(=O)CN(C)C1=O`, the cytotoxicity call is reported as “inactive”.
With `O=C(C[C@@H]1CC[C@H](NS(=O)(=O)c2ccccc2)[C@@H](CO)O1)NCc1ccncn1` the cytotoxicity call was “inactive”.
In the case of `C[C@@H]1CN([C@H](C)CO)C(=O)c2cccc(NS(=O)(=O)c3cn(C)cn3)c2O[C@@H]1CN(C)C(=O)Nc1ccc(F)cc1`, the cytotoxicity call is reported as “inactive”.
With `CN1C(=O)c2cc(NC(=O)Nc3ccccc3F)ccc2OC[C@H]2O[C@H](CC(=O)NCc3ccc(-c4ccccc4)cc3)CC[C@H]21` the cytotoxicity call was “inactive”.
`C[C@@H]1CCCCO[C@@H](CN(C)C(=O)Nc2ccc3c(c2)OCO3)[C@@H](C)CN([C@@H](C)CO)C(=O)c2cc(NC(=O)Nc3ccc4c(c3)OCO4)ccc2O1` was tested, and the cytotoxicity call was “inactive”.
With `Cn1c(=O)cnn(CCCCN2CCN(c3ncccn3)CC2)c1=O` the cytotoxicity call was “inactive”.
For `COc1ccc(NC(=O)Nc2ccc3c(c2)C(=O)N([C@H](C)CO)C[C@H](C)[C@@H](CN(C)Cc2ccc(C(F)(F)F)cc2)O3)cc1`, the cytotoxicity call was “inactive”.
For `COC(=O)C1=C(C)NC(C)=C(C(=O)NCCCN2CCC(c3ccccc3)(c3ccccc3)CC2)[C@@H]1c1ccc([N+](=O)[O-])cc1`, the cytotoxicity call was “active”.
With `COc1ccc(CN(C)C[C@H]2Oc3ccc(NC(=O)CCCN(C)C)cc3C(=O)N([C@H](C)CO)C[C@H]2C)cc1` the cytotoxicity call was “inactive”.
For `C[C@@H]1CN([C@H](C)CO)S(=O)(=O)c2ccc(/C=C/c3ccccc3)cc2O[C@H]1CN(C)C(=O)Nc1cc(F)ccc1F`, the cytotoxicity call was “inactive”.
With `C[C@@H]1CN([C@H](C)CO)C(=O)c2cc(NC(=O)C3CC3)ccc2O[C@H]1CN(C)Cc1ccc(Oc2ccccc2)cc1` the cytotoxicity call was “inactive”.
For `CCOc1ccc(-n2c([C@@H](C)N(Cc3cccnc3)C(=O)Cc3ccc(F)c(C(F)(F)F)c3)nc3ncccc3c2=O)cc1`, the cytotoxicity call was “inactive”.
In the case of `COc1ccc(S(=O)(=O)N(C)C[C@@H]2OCCCC[C@@H](C)Oc3ccc(NC(=O)Nc4ccc(F)cc4)cc3C(=O)N([C@@H](C)CO)C[C@H]2C)cc1`, the cytotoxicity call is reported as “inactive”.
With `C[C@H]1CN([C@@H](C)CO)C(=O)c2cccc(NC(=O)Nc3ccc4c(c3)OCO4)c2O[C@@H]1CN(C)S(=O)(=O)c1cn(C)cn1` the cytotoxicity call was “inactive”.
With `Cc1noc(C)c1NC(=O)Nc1ccc2c(c1)CC(=O)N([C@@H](C)CO)C[C@@H](C)[C@H](CN(C)C(=O)Nc1cccc3ccccc13)O2` the cytotoxicity call was “active”.
`C[C@@H]1CN([C@@H](C)CO)C(=O)c2ccccc2-c2ccccc2CO[C@H]1CN(C)C(=O)c1cc(Cl)cc(Cl)c1` was tested, and the cytotoxicity call was “inactive”.
In the case of `CCN1CCN(CC(=O)Nc2ccc(-c3cccc4c(=O)cc(N5CCOCC5)oc34)c3sc4ccccc4c23)CC1`, the cytotoxicity call is reported as “active”.
`COc1ccc([Si](C)(C)[C@H]2[C@H](CCO)O[C@@]3(C(=O)N(Cc4ccccc4)c4ccc(N(C=O)c5ccccc5)cc43)[C@@H]2C)cc1` was tested, and the cytotoxicity call was “active”.
In the case of `COc1ccc2c3c(n(c2c1)C)[C@H](CO)N(Cc1ccccc1)C[C@]13CCN(CC1)C(=O)Nc1cccc(c1)F`, the cytotoxicity call is reported as “inactive”.
In the case of `C[C@H](CO)N1C[C@H](C)[C@H](CN(C)C(=O)C2CCCCC2)Oc2cc(C#Cc3ccncc3)ccc2S1(=O)=O`, the cytotoxicity call is reported as “active”.
In the case of `COCC#Cc1ccc2c(c1)O[C@H](CN(C)S(=O)(=O)c1cccc(F)c1)[C@@H](C)CN([C@H](C)CO)S2(=O)=O`, the cytotoxicity call is reported as “inactive”.
`C[C@H]1CN([C@@H](C)CO)C(=O)Cc2cc(NC(=O)c3ccncc3)ccc2O[C@@H]1CN(C)S(=O)(=O)c1ccc(F)cc1` was tested, and the cytotoxicity call was “inactive”.
For `C[C@@H]1CCCCO[C@H](CN(C)Cc2ccccc2)[C@@H](C)CN([C@@H](C)CO)C(=O)c2cc(NC(=O)c3ccncc3)ccc2O1`, the cytotoxicity call was “inactive”.
In the case of `Cc1ccc(S(=O)(=O)N(C)C[C@@H]2Oc3ccc(N(C)C)cc3CC(=O)N([C@@H](C)CO)C[C@H]2C)cc1`, the cytotoxicity call is reported as “inactive”.
`Nc1ccn([C@@H]2O[C@H](CO)[C@@H](O)[C@@H]2O)c(=O)n1` was tested, and the cytotoxicity call was “inactive”.
In the case of `C[C@@H]1CCCCO[C@@H](CN(C)Cc2ccc3c(c2)OCO3)[C@@H](C)CN([C@H](C)CO)C(=O)c2cc(NC(=O)c3ccccc3)ccc2O1`, the cytotoxicity call is reported as “inactive”.
`CN(C)CCC=C1c2ccccc2CCc2ccccc21.Cl` was tested, and the cytotoxicity call was “active”.
For `C[C@@H]1CN([C@H](C)CO)C(=O)c2cc(NC(=O)Nc3ccc(C(F)(F)F)cc3)ccc2O[C@@H]1CN(C)Cc1ccccc1`, the cytotoxicity call was “active”.
In the case of `C[C@@H]1CCCCO[C@H](CN(C)Cc2ccc3c(c2)OCO3)[C@@H](C)CN([C@H](C)CO)C(=O)c2cc(NC(=O)C3CCCCC3)ccc2O1`, the cytotoxicity call is reported as “active”.
In the case of `C[C@@H]1CN([C@H](C)CO)C(=O)Cc2cc(NS(=O)(=O)c3ccc(F)cc3)ccc2O[C@H]1CN(C)Cc1ccc(Oc2ccccc2)cc1`, the cytotoxicity call is reported as “active”.
`O=c1nc(Nc2ccccc2)cn[nH]1` was tested, and the cytotoxicity call was “inactive”.
`C[C@@H]1CN([C@H](C)CN(C)C)C(=O)c2cc(NC(=O)Cc3cn(C)c4ccccc34)ccc2O[C@H]1CN(C)S(=O)(=O)c1ccc(Cl)cc1` was tested, and the cytotoxicity call was “active”.
In the case of `C[C@@H]1CCCCO[C@H](CN(C)C(=O)C2CCCCC2)[C@H](C)CN([C@@H](C)CO)C(=O)c2cc(NC(=O)Nc3ccc(C(F)(F)F)cc3)ccc2O1`, the cytotoxicity call is reported as “inactive”.
With `CCNC(=O)N1CCN(CCO)CC1` the cytotoxicity call was “inactive”.
With `Cc1ccc(S(=O)(=O)N(C)C[C@@H]2OCCCC[C@H](C)Oc3ccc(NS(=O)(=O)c4ccc(Cl)cc4)cc3C(=O)N([C@H](C)CO)C[C@H]2C)cc1` the cytotoxicity call was “active”.
`COc1ccc2c3c(n(c2c1)C)[C@H](CO)N(C[C@]13CCN(CC1)C(=O)c1ccccc1F)C(=O)Nc1ccc(cc1)F` was tested, and the cytotoxicity call was “inactive”.
`CC(C)C#Cc1ccc2c(c1)O[C@@H](CN(C)C(=O)Cc1ccccn1)[C@@H](C)CN([C@@H](C)CO)S2(=O)=O` was tested, and the cytotoxicity call was “inactive”.
`C[C@H](CO)N1C[C@H](C)[C@@H](CN(C)C(=O)Nc2ccc(F)cc2)OCCCC[C@H](C)Oc2ccc(NC(=O)NC3CCCCC3)cc2C1=O` was tested, and the cytotoxicity call was “inactive”.
With `C[C@@H]1CN([C@@H](C)CO)C(=O)c2cc(NS(=O)(=O)c3cn(C)cn3)ccc2O[C@@H](C)CCCCO[C@H]1CN(C)C(=O)Nc1cccc2ccccc12` the cytotoxicity call was “inactive”.
With `C[C@H]1CN([C@@H](C)CO)C(=O)c2cccc(NC(=O)Nc3ccccc3)c2O[C@H]1CN(C)Cc1ccc(C(=O)Nc2ccccc2N)cc1` the cytotoxicity call was “active”.
For `C[C@H](CO)N1C[C@H](C)[C@H](CN(C)C(=O)Nc2ccc(F)cc2)Oc2ccc(NC(=O)CCCCCC(=O)Nc3ccccc3N)cc2CC1=O`, the cytotoxicity call was “inactive”.
`C[C@H]1CN([C@@H](C)CO)C(=O)c2cccc(NC(=O)CCCCCC(=O)Nc3ccccc3N)c2O[C@@H]1CN(C)Cc1ccc(Cl)c(Cl)c1` was tested, and the cytotoxicity call was “active”.
For `COc1cccc(-c2ccc3c(c2)O[C@H](CN(C)C(=O)C2CCOCC2)[C@@H](C)CN([C@H](C)CO)S3(=O)=O)c1`, the cytotoxicity call was “inactive”.
For `COc1ccc(S(=O)(=O)N(C)C[C@@H]2OCCCC[C@@H](C)Oc3ccc(NS(=O)(=O)c4ccc(Cl)cc4)cc3C(=O)N([C@@H](C)CO)C[C@@H]2C)cc1`, the cytotoxicity call was “inactive”.
`C[C@@H]1CN([C@@H](C)CO)C(=O)c2cc(C#Cc3ccccc3)cnc2O[C@H]1CN(C)S(=O)(=O)c1ccccc1F` was tested, and the cytotoxicity call was “active”.
`CO[C@@H]1CN(C)C(=O)c2cc(NC(=O)C3CCOCC3)ccc2OC[C@H](C)N(Cc2cccnc2)C[C@H]1C` was tested, and the cytotoxicity call was “inactive”.
For `C[C@H]1OC(=O)CC[C@@H](O)/C=C/[C@@H](O)[C@@H]1O`, the cytotoxicity call was “inactive”.
With `Nc1ccn([C@@H]2O[C@H](CO)[C@H](O)[C@@H]2O)c(=O)n1` the cytotoxicity call was “inactive”.
In the case of `C[C@H](NC(=O)[C@@H](Cc1ccc2ccccc2c1)NC(=O)[C@@H](C)N)C(=O)N[C@@H](Cc1c[nH]c2ccccc12)C(=O)N[C@H](Cc1ccccc1)C(=O)N[C@@H](CCCCN)C(N)=O`, the cytotoxicity call is reported as “inactive”.
With `CC(C)NC(=O)N(C)C[C@@H]1OCCCC[C@@H](C)Oc2ccc(NC(=O)Nc3ccccc3)cc2C(=O)N([C@@H](C)CO)C[C@@H]1C` the cytotoxicity call was “inactive”.
`C[C@@H]1CN([C@H](C)CO)C(=O)c2cc(NC(=O)Nc3ccc(F)cc3)ccc2O[C@@H](C)CCCCO[C@H]1CN(C)Cc1ccc2c(c1)OCO2` was tested, and the cytotoxicity call was “active”.
With `CCS(=O)(=O)N1C[C@]2(CCN(CC2)Cc2cccc(c2)OC)c2c([nH]c3cc(ccc23)OC)[C@@H]1CO` the cytotoxicity call was “inactive”.
For `O=C(NO)c1ccc(-c2cn(CC(=O)N3CCOCC3)nn2)s1`, the cytotoxicity call was “inactive”.
For `C[C@@H]1CCCCO[C@H](CN(C)S(=O)(=O)c2ccc(Cl)cc2)[C@H](C)CN([C@@H](C)CO)C(=O)c2cc(NS(=O)(=O)c3ccc(Cl)cc3)ccc2O1`, the cytotoxicity call was “active”.
With `COc1ccc(NC(=O)Nc2ccc3c(c2)CC(=O)N([C@@H](C)CO)C[C@H](C)[C@@H](CN(C)Cc2ccc(Oc4ccccc4)cc2)O3)cc1` the cytotoxicity call was “inactive”.
With `COc1ccc2c(O[C@H]3CCCC[C@@H]3OC)nccc2c1-n1ccnc1-c1c[nH]c2c(N)c(F)cc(C#N)c12` the cytotoxicity call was “active”.
For `NC(=O)c1ccc([N+](=O)[O-])cc1Cl`, the cytotoxicity call was “inactive”.
